Measurements from PubChem BioAssay AID623992 (NMMLSC, 2012).
Entries with a potency or affinity are not part of this list. Activity calls are given as the source filed them.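 The calls were made as follows: active = compounds whose fitted half-maximal effective concentration for blocking dye efflux is below 100 µM; inactive = the rest.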

The compounds below were run against Benomyl/methotrexate resistance protein (Candida albicans) (UniProt P28873) (assay: Candida albicans Mdr1 pump blockade titration – singleplex, Cherry Pick2 set, dose response (AID 623992)). Conditions: S. cerevisiae AD/CaMDR1, Nile Red efflux, flow cytometry; series mostly up to 100 µM.
Benomyl/methotrexate resistance protein (Candida albicans), sequence (P28873 whole entry, looked up): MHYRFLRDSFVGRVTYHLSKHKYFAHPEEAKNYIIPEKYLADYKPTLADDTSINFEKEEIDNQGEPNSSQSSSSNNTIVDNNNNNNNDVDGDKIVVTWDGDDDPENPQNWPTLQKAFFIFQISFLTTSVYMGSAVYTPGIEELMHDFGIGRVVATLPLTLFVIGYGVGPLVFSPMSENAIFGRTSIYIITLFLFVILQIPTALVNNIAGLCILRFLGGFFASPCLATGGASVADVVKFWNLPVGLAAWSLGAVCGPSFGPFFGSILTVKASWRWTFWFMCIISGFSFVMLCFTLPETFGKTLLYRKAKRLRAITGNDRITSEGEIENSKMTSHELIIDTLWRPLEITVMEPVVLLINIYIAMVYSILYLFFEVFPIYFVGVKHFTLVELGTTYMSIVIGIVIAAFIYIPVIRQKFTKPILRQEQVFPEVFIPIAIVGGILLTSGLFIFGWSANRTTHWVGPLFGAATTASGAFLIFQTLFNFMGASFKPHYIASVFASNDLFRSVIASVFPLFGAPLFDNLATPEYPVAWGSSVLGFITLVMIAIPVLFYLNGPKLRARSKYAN

outcome, inactive:
COc1ccc(S(=O)(=O)N(C)C[C@H]2Oc3c(NC(=O)NC4CCCCC4)cccc3C(=O)N([C@H](C)CO)C[C@@H]2C)cc1
CCCCNC(=O)C1CCC(CNc2nc(=S)[nH]c3ccccc23)CC1 (stereo not given)
O=C(c1ccoc1)N1CCC2(CC1)Oc1ccc(F)cc1C(=O)C21CC(c2ccc(Cl)cc2)=NO1 (stereo not given)
O=C(Nc1ccccc1)C1=C[C@@H](c2ccc(C(F)(F)F)cc2)C[C@@H](OCCCCO)O1
COc1ccc2nc(NC(=O)c3cccs3)sc2c1
NS(=O)(=O)c1ccc(N2N=C(c3ccc(Br)cc3)CC2c2ccc(F)cc2)cc1 (stereo not given)
O=C(Nc1ccccc1)C1=C[C@H](c2ccccc2)C[C@H](OCCCCO)O1
COc1ccc(C2CC(c3cccc(OC)c3)=NN2c2ccc(S(N)(=O)=O)cc2)cc1 (stereo not given)
COc1ccc2sc(-c3ccccc3OC)c(-c3ccc(OCCN(C)C)cc3)c2c1
COc1ccc(C2CC(c3ccccc3C(F)(F)F)=NN2c2ccc(S(N)(=O)=O)cc2)cc1 (stereo not given)
OCCN1CCN(CC/C=C2/c3ccccc3Sc3ccc(C(F)(F)F)cc32)CC1
Cc1ccc(CN2C(=O)C(CC(C)C)Nc3ncnc(N4CCN(c5ccccc5)CC4)c32)cc1 (stereo not given)
CCCCN1Cc2cc(C(=O)c3cc(OC)ccc3O)cnc2NC1=O
O=C(c1ccc2c(c1)OCO2)N1CCC2(CC1)Oc1ccc(F)cc1C(=O)C21CC(c2ccc(Cl)cc2)=NO1 (stereo not given)
Cc1cc(C(=O)NC2CC(C)(C)Cc3c2cnn3-c2ccc(F)cc2)no1 (stereo not given)
O=C(NCCC1=CCCCC1)C1CCC(CNc2nc(=S)[nH]c3ccccc23)CC1 (stereo not given)
COc1cc(OC)c2ccc(=O)oc2c1C(CCN1CCCCC1)c1ccc(N(C)C)cc1 (stereo not given)
CCCCN1Cc2cc(C(=O)c3cc(F)ccc3O)cnc2NC1=O
C[C@@]12C(=O)Nc3cc(F)c(F)cc3C(=O)N1[C@H]1c3cc(Cl)ccc3OC[C@@H]1[C@@H]2c1ccccc1
CCC(Cc1ccccc1)OC(=O)c1ccccc1C(=O)O (stereo not given)
COc1ncccc1C(=O)NC1CCCc2c1cnn2-c1cc(C)cc(C)c1 (stereo not given)
COc1ccc2c(c1)OC[C@H]1[C@H]2N2C(=O)c3ccc(C)cc3NC(=O)[C@@]2(C)[C@H]1c1ccccc1
CCN(CC)CCC(c1ccc(N(C)C)cc1)c1c(OC)cc(OC)c2ccc(=O)oc12 (stereo not given)
Cc1cccc2sc(N(CCCN(C)C)C(=O)c3ccc(Cl)s3)nc12
NS(=O)(=O)c1ccc(N2N=C(c3ccccc3)CC2c2ccccc2)cc1 (stereo not given)
O=C(C[n+]1cc(-c2ccc(F)cc2)n2c1CCC2)N1c2ccccc2Sc2ccccc21
COc1ccc(C2CC(c3ccccc3)=NN2c2ccc(S(N)(=O)=O)cc2)cc1 (stereo not given)
COc1cccc(-c2sc3ccc(OC)cc3c2-c2ccc(OCCN3CCOCC3)cc2)c1
O=C1C(Cc2ccccc2)Nc2ncnc(N3CCN(c4ccccc4)CC3)c2N1Cc1ccccc1 (stereo not given)
Nc1ccc(C(=O)OCCc2ccccc2)cc1
